Data as given in PubChem BioAssay (Tox21).
Where “and” joins values, the source holds several entries; their conditions need not be identical. Equal entries are not always repeated. Inconclusive results are not listed. Entries that show only a call come without a potency. Where a structure was tested more than once in an assay, its records may differ in their call. Calls of active or inactive are those of the source. The call rests on the fitted dose curve; in most records, active means well fitted curve in the direction sought with a large enough effect in the repeat runs; inconclusive means weak or mixed curves; inactive means no such curve, though single readings can be large; an effect the other way counts as inactive or inconclusive.

Legend:
[1] = Human pregnane X receptor (PXR) small molecule agonists, qHTS cell viability counter screen (AID 1346977); further: nearly all actives have a fitted effect of over 50% in size; further: potency means the concentration at half of the fitted maximal effect
How it was run: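 PXR-Luc HepG2 cells in medium with 5% charcoal-stripped FBS were pre-incubated 5hr, then exposed to compounds for 24hr at 37C. Viability was read in the same wells by CellTiter-Fluor fluorescence, reagent added after 23hr with a 1hr incubation.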

[2] = Caspase-3/7 induction in HepG2 cells by small molecules, qHTS assay (AID 1346978); further: nearly all actives have a fitted effect of over 15% in size; further: potency means the concentration at half of the fitted maximal effect
How it was run: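 Wild-type HepG2 cells, 2,000/well, settled 5 hr at 37 C and 5% CO2, then compound-treated for 17 hr; caspase-3/7 activity read by luminescent Caspase-Glo 3/7 after 30 min at room temperature.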

[3] = Caspase-3/7 induction in CHO-K1 cells by small molecules, qHTS cell viability counter screen (AID 1346979); further: nearly all actives have a fitted effect of over 35% in size; further: potency means the concentration at half of the fitted maximal effect
How it was run: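 Wild-type CHO-K1 cells were seeded at 1,500 per well, rested 5hr at 37 C, then exposed to compounds in DMSO. After 16hr, CellTiter-Fluor reagent was added and fluorescence read 1hr later as the viability measure.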

[4] = Caspase-3/7 induction in CHO-K1 cells by small molecules, qHTS assay (AID 1346980); further: nearly all actives have a fitted effect of over 15% in size
How it was run: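 Wild-type CHO-K1 cells exposed to compounds for 17hr at 37 C, 5% CO2. Caspase-3/7 activity then measured by Caspase-Glo 3/7 luminescence after 30min at room temperature.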

[5] = Caspase-3/7 induction in HepG2 cells by small molecules, qHTS cell viability counter screen (AID 1346981); further: nearly all actives have a fitted effect of over 30% in size; further: potency means the concentration at half of the fitted maximal effect
How it was run: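 Wild-type HepG2 cells (2,000/well) were allowed to settle for 5 hr at 37 C, 5% CO2, then dosed with compounds in DMSO by pin transfer. After 16 hr at 37 C, CellTiter-Fluor was added and fluorescence read 1 hr later.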

[6] = target: Nuclear receptor subfamily 1 group I member 2 (Homo sapiens) (UniProt O75469); experiment: Human pregnane X receptor (PXR) small molecule agonists, qHTS assay (AID 1346982); further: nearly all actives have a fitted effect of over 35% in size; further: potency means the concentration at half of the fitted maximal effect
Nuclear receptor subfamily 1 group I member 2 (Homo sapiens), sequence (O75469 whole entry, looked up): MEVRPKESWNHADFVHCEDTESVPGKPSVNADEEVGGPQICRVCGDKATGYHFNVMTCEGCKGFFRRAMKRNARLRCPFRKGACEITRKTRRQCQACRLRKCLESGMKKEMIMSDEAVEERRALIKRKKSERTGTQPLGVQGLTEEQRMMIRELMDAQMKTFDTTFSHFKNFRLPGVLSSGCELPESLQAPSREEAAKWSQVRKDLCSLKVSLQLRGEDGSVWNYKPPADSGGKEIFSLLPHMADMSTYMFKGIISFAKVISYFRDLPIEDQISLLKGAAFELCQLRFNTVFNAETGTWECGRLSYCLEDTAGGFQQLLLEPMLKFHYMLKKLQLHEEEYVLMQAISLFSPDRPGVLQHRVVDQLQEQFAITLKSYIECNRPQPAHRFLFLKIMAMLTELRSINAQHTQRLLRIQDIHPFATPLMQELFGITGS
How it was run: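 PXR-Luc HepG2 cells (CYP3A4 promoter-driven luciferase) were seeded in medium with 5% charcoal-stripped FBS, left 5 hr at 37 C, then exposed to compounds in DMSO for 24 hr. Luminescence was read after ONE-Glo addition.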

[7] = target: Cytochrome P450 2D6 (Homo sapiens) (UniProt P10635); experiment: Cytochrome P450 Family 2 Subfamily D Member 6 (CYP2D6) small molecule antagonists: luciferase reporter qHTS assay (AID 1671196); further: nearly all actives have a fitted effect of over 50% in size; further: potency means the concentration at half of the fitted maximal effect
Cytochrome P450 2D6 (Homo sapiens), sequence (P10635 whole entry, looked up): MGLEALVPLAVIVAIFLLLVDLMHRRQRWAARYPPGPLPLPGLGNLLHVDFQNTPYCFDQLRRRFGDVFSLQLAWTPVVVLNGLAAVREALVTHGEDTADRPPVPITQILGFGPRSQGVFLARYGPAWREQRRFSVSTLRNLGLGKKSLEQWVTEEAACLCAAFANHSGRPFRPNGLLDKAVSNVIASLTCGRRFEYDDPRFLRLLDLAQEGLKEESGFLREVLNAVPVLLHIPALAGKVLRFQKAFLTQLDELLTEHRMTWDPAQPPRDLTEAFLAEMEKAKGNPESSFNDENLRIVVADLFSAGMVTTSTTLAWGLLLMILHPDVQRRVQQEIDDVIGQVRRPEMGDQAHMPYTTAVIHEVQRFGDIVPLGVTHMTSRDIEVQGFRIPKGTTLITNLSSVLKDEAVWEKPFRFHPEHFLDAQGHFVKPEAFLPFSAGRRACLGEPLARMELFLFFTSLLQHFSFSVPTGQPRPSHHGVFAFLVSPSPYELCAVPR
How it was run: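 CYP2D6 enzyme–substrate mix was held with compound for 10 min at room temperature, then NADPH regeneration solution was added and the reaction ran 1 h at room temperature. Luciferin product was detected by luminescence after 20 min with detection reagent.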

[8] = target: Cytochrome P450 2C19 (Homo sapiens) (UniProt P33261); experiment: Cytochrome P450 Family 2 Subfamily C Member 19 (CYP2C19) small molecule antagonists: luciferase reporter qHTS assay (AID 1671197); further: nearly all actives have a fitted effect of over 65% in size; further: potency means the concentration at half of the fitted maximal effect
Cytochrome P450 2C19 (Homo sapiens), sequence (P33261 whole entry, looked up): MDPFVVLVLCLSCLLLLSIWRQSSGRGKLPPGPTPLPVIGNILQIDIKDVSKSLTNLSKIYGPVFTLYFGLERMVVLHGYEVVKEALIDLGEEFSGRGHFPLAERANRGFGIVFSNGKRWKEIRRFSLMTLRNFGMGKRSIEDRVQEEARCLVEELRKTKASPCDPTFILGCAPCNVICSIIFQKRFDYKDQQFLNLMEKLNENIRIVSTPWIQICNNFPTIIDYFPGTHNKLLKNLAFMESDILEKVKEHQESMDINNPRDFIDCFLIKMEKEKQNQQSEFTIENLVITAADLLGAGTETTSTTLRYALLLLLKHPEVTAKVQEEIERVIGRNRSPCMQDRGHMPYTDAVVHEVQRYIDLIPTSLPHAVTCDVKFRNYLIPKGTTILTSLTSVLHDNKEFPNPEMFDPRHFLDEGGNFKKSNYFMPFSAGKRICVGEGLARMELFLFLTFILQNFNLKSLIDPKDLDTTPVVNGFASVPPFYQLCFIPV
How it was run: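 Light output is proportional to CYP2C19 activity: proluciferin substrate is converted to luciferin, then detected by a luciferin detection reagent that also stops the 1 h, 37C NADPH-driven reaction. Ketoconazole serves as positive control.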

[9] = target: Cytochrome P450 2C9 (Homo sapiens) (UniProt P11712); experiment: Cytochrome P450 Family 2 Subfamily C Member 9 (CYP2C9) small molecule antagonists: luciferase reporter qHTS assay (AID 1671198); further: nearly all actives have a fitted effect of over 50% in size; further: potency means the concentration at half of the fitted maximal effect
Cytochrome P450 2C9 (Homo sapiens), sequence (P11712 whole entry, looked up): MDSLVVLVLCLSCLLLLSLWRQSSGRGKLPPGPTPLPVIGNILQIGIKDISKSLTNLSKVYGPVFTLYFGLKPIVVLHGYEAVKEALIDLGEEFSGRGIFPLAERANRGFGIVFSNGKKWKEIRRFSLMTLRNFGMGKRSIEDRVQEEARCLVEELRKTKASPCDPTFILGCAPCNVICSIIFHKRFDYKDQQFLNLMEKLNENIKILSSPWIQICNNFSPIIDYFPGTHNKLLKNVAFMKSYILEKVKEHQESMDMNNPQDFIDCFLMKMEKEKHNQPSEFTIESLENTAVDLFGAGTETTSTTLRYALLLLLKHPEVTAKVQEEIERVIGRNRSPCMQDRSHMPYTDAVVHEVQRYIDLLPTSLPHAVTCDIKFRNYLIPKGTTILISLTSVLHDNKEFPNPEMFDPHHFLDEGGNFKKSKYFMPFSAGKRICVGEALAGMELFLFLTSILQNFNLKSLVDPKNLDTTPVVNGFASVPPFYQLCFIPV
How it was run: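 P450-Glo proluciferin substrate with CYP2C9 enzyme; 10 min RT preincubation, then NADPH regeneration 1 h at 37C; luciferin detection reagent 20 min RT, luminescence in relative luminescence units.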

[10] = target: Cytochrome P450 1A2 (Homo sapiens) (UniProt P05177); experiment: Cytochrome P450 Family 1 Subfamily A Member 2 (CYP1A2) small molecule antagonists: luciferase reporter qHTS assay (AID 1671199); further: nearly all actives have a fitted effect of over 50% in size; further: potency means the concentration at half of the fitted maximal effect
Cytochrome P450 1A2 (Homo sapiens), sequence (P05177 whole entry, looked up): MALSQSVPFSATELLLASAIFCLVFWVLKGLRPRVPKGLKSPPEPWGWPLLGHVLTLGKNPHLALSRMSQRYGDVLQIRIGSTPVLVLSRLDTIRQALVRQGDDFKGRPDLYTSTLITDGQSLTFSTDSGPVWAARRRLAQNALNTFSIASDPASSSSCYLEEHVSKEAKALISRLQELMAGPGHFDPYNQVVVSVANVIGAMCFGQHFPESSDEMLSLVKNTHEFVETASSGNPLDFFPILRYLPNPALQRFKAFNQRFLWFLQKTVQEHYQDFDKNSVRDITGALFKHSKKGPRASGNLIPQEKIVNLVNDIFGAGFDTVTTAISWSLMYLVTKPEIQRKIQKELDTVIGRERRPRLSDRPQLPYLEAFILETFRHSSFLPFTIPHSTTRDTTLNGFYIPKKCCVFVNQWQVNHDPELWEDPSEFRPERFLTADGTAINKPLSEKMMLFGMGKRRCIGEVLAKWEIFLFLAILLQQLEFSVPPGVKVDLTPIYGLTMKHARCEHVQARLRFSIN
How it was run: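 Human CYP1A2 activity measured with a P450-Glo proluciferin substrate; compounds in DMSO preincubated 10 min at room temperature with enzyme-substrate mix, then NADPH regeneration system added for 1 h. Luciferin detection reagent, 20 min, luminescence read.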

[11] = target: Voltage-gated inwardly rectifying potassium channel KCNH2 (Homo sapiens) (UniProt Q12809); experiment: Human Ether-a-go-go-Related Gene (hERG) channel small molecule antagonists: fluorescence cell-based qHTS assay (AID 1671200); further: nearly all actives have a fitted effect of over 50% in size; further: potency means the concentration at half of the fitted maximal effect
Voltage-gated inwardly rectifying potassium channel KCNH2 (Homo sapiens), sequence (Q12809 whole entry, looked up): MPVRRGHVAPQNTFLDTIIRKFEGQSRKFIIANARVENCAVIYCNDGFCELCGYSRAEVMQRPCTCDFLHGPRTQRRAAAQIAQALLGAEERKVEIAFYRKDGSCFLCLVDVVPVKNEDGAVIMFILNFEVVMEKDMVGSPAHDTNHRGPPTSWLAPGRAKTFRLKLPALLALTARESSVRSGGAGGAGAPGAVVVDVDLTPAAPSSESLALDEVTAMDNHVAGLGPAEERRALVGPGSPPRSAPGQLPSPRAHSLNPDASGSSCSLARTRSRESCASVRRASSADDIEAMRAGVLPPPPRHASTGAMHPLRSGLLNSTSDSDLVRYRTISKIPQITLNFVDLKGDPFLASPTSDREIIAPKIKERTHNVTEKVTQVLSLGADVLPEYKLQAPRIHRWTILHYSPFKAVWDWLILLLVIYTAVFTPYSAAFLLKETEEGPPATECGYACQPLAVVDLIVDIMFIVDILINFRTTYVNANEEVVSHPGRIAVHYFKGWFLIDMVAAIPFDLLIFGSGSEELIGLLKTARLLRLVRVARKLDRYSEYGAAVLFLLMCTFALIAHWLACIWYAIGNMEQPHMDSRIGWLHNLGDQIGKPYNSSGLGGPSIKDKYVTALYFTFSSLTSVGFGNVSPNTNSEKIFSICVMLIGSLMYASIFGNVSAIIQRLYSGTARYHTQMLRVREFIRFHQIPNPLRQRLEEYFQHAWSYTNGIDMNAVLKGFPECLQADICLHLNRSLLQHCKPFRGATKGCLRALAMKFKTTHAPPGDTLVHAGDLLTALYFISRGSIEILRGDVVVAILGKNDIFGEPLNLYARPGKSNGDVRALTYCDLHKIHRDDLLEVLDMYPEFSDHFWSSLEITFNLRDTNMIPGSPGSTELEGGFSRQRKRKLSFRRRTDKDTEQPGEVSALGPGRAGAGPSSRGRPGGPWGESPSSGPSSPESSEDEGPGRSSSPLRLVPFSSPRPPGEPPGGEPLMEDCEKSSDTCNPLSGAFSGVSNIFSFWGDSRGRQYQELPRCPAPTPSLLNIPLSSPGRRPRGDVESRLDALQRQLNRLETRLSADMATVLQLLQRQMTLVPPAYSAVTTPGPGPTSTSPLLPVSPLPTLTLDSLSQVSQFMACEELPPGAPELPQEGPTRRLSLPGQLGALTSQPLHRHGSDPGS
How it was run: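 U2OS cells expressing the channel were plated at 1000 cells/well, incubated overnight at 37 C, then loaded with FluxOR II thallium-sensitive dye for 1 h at room temperature in the dark, with a further 10 min at room temperature before stimulation.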

[12] = target: Cytochrome P450 3A4 (Homo sapiens) (UniProt P08684); experiment: Cytochrome P450 Family 3 Subfamily A Member 4 (CYP3A4) small molecule antagonists: luciferase reporter qHTS assay (AID 1671201); further: nearly all actives have a fitted effect of over 50% in size; further: potency means the concentration at half of the fitted maximal effect
Cytochrome P450 3A4 (Homo sapiens), sequence (P08684 whole entry, looked up): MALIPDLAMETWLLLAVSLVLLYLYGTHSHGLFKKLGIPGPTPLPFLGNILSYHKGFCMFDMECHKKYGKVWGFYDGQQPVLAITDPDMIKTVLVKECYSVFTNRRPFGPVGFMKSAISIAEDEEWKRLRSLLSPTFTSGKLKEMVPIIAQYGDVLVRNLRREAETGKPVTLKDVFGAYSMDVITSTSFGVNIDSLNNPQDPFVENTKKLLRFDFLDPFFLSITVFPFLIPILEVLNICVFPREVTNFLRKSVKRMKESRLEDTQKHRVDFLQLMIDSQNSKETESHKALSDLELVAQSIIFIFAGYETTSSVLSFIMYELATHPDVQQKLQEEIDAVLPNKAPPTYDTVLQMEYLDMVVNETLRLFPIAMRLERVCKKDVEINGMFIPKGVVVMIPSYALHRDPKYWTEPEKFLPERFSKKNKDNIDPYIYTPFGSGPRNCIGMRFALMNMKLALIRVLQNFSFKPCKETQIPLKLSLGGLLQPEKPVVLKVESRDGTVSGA
How it was run: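 P450-Glo CYP3A4 system with proluciferin substrate; compounds preincubated 10 min RT with enzyme-substrate mix, then NADPH regeneration added for 1 h RT. Detection reagent 20 min, luminescence read as relative luminescence units.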

[13] = target: Nuclear receptor subfamily 1 group I member 2 (Homo sapiens) (UniProt O75469); experiment: CYP3A4 induction through human pregnane X receptor (PXR) by small molecules, qHTS assay (AID 1346984); further: nearly all actives have a fitted effect of over 40% in size
How it was run: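 DPX-2 cells (HepG2 co-transfected with PXR and CYP3A4 promoter-luciferase) treated with compounds 24 h at 37C; luciferin-IPA CYP3A4 substrate 3uM final added for 3 h, then One-Glo; luminescence read. qHTS format.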

[14] = target: Nuclear receptor subfamily 1 group I member 2 (Homo sapiens) (UniProt O75469); experiment: Human pregnane X receptor (PXR) activation by small molecules, qHTS assay (AID 1346985); further: nearly all actives have a fitted effect of over 40% in size; further: potency means the concentration at half of the fitted maximal effect
How it was run: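 DPX-2 cells (HepG2 co-transfected with a PXR response element and a CYP3A4-promoter luciferase construct) were seeded at 2,000 per well, rested 5 hr at 37C, then exposed to DMSO-dissolved compounds for 24 hr. Activation was read as luciferase luminescence.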

[15] = target: Nuclear receptor subfamily 1 group I member 2 (Rattus norvegicus) (UniProt Q9R1A7); experiment: Rat pregnane X receptor (rPXR) activation by small molecules, qHTS assay (AID 1346983); settings: rPXR luciferase reporter cells, One-Glo luminescence, 24 h; stronger effect = higher value; further: nearly all actives have a fitted effect of over 20% in size
Nuclear receptor subfamily 1 group I member 2 (Rattus norvegicus), sequence (Q9R1A7 whole entry, looked up): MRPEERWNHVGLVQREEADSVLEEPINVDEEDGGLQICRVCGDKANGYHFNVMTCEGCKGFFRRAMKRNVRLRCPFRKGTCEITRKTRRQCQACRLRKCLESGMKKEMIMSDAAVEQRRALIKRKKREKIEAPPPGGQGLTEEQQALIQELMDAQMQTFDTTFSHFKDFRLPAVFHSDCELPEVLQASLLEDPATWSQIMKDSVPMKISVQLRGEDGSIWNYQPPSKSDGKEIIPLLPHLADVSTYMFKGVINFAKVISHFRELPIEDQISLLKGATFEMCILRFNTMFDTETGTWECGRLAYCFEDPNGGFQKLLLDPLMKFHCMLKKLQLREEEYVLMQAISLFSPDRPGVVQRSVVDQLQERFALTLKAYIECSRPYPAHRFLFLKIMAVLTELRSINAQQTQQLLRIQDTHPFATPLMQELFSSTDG
How it was run: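 Cell-based rPXR activation assay: rPXR cells, 2,000 per well, rested 5hr at 37 C, then exposed to compounds in DMSO for 24 hr at 37 C. Luciferase activity read by One-Glo luminescence after 30 min at room temperature.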

CC(C)(C)NCC(O)COc1ccccc1OCC1CCCO1 (centres undefined)
Potency [1]: inactive | Potency [2]: inactive | Potency [3]: inactive | Potency [4]: inactive | Potency [5]: inactive | Potency [6]: inactive | Potency [7]: 2.75 µM (active) | Potency [8]: inactive | Potency [9]: inactive | Potency [10]: inactive | Potency [11]: inactive | Potency [12]: inactive

Cc1cccc2n[nH]nc12
Potency [1]: inactive | Potency [2]: inactive | Potency [3]: inactive | Potency [4]: inactive | Potency [5]: inactive | Potency [7]: inactive | Potency [8]: inactive | Potency [9]: inactive | Potency [11]: inactive | Potency [12]: inactive

O=Cc1ccc(Cl)cc1
Potency [1]: inactive | Potency [2]: inactive | Potency [3]: inactive | Potency [4]: inactive | Potency [5]: inactive | Potency [6]: inactive | Potency [9]: inactive | Potency [11]: inactive | Potency [12]: inactive

CC(C)CCOC(=O)c1ccc(N(C)C)cc1
Potency [1]: inactive | Potency [3]: inactive | Potency [4]: inactive | Potency [5]: inactive | Potency [6]: inactive | Potency [13]: inactive | Potency [14]: inactive | Potency [7]: inactive | Potency [8]: 4.9 µM (active) | Potency [9]: 8.71 µM (active) | Potency [10]: 2.88 µM (active) | Potency [11]: inactive | Potency [12]: inactive

Cc1cccc([N+](=O)[O-])c1C(=O)O
Potency [1]: inactive | Potency [2]: inactive | Potency [3]: inactive | Potency [4]: inactive | Potency [5]: inactive | Potency [6]: inactive | Potency [7]: 63.4 µM (active) | Potency [8]: inactive | Potency [9]: inactive | Potency [11]: inactive | Potency [12]: inactive

CN(C)c1ccc2nc3ccc(=[N+](C)C)cc-3sc2c1
Potency [1]: 1.86 µM (active) and 9.69 µM (active) and 10.6 µM (active) | Potency [3]: 5.87 µM (active) and 24.3 µM (active) and 5.96 µM (active) | Potency [4]: inactive | Potency [5]: 10.4 µM (active) and 27.3 µM (active) and 23.7 µM (active) | Potency [6]: inactive | max activation [15]: -8.38% (inactive) | Potency [13]: inactive | Potency [14]: 3.16 µM (active) | Potency [11]: inactive

CNCCC(Oc1ccc(C(F)(F)F)cc1)c1ccccc1 (centres undefined)
Potency [1]: 24 µM (active) and 26.6 µM (active) | Potency [2]: 26.9 µM (active) | Potency [3]: 67.7 µM (active) and 29.8 µM (active) | Potency [5]: 60.3 µM (active)

NCCCCCC(=O)O
Potency [2]: inactive | Potency [3]: inactive | Potency [4]: inactive | Potency [5]: inactive | Potency [6]: inactive | max activation [15]: 1.85% (inactive) | Potency [13]: inactive | Potency [14]: inactive | Potency [7]: inactive | Potency [8]: inactive | Potency [9]: inactive | Potency [10]: inactive | Potency [11]: inactive | Potency [12]: inactive

CC(=O)CC(C)=O
Potency [2]: inactive | Potency [3]: inactive | Potency [4]: inactive | Potency [5]: inactive | Potency [6]: inactive | Potency [7]: inactive | Potency [8]: inactive | Potency [9]: inactive | Potency [10]: inactive | Potency [11]: inactive | Potency [12]: inactive

CC(C)(C)c1ccccc1
Potency [1]: inactive | Potency [3]: inactive | Potency [4]: inactive | Potency [5]: inactive | Potency [6]: inactive | Potency [7]: inactive | Potency [8]: inactive | Potency [10]: 20 µM (active) | Potency [11]: inactive | Potency [12]: inactive

CC(=O)C1=C(C)[C@@H]2C[C@@]3(C1)[C@H](C)CC[C@H]3C2(C)C
Potency [1]: inactive | Potency [3]: inactive | Potency [4]: inactive | Potency [5]: inactive | Potency [7]: inactive | Potency [8]: 93.5 µM (active) and 39.9 µM (active) | Potency [11]: 24.5 µM (active) | Potency [12]: 25.2 µM (active)

COc1nc(C)nc(Cl)c1NC1=NCCN1
Potency [2]: inactive | Potency [3]: inactive | Potency [4]: inactive | Potency [5]: inactive | Potency [6]: inactive | max activation [15]: -0.617% (inactive) | Potency [13]: inactive | Potency [14]: inactive | Potency [7]: inactive | Potency [8]: inactive | Potency [9]: inactive | Potency [10]: inactive | Potency [11]: inactive | Potency [12]: inactive

O=C1NCC2(CCN(CCc3ccccc3)CC2)O1
Potency [2]: inactive | Potency [3]: inactive | Potency [4]: inactive | Potency [5]: inactive | Potency [6]: inactive | max activation [15]: -2.2% (inactive) | Potency [13]: inactive | Potency [14]: inactive | Potency [7]: 13.8 µM (active) | Potency [8]: inactive | Potency [9]: inactive | Potency [10]: inactive | Potency [11]: inactive | Potency [12]: inactive

NC(N)=Nc1nc(CSCC/C(N)=N/S(N)(=O)=O)cs1
Potency [1]: inactive | Potency [3]: inactive | Potency [4]: inactive | Potency [5]: inactive | Potency [6]: inactive | Potency [7]: inactive | Potency [8]: inactive | Potency [9]: inactive | Potency [10]: inactive | Potency [12]: inactive

COc1ccc(Cc2cnc(N)nc2N)cc1OC
Potency [2]: inactive | Potency [3]: inactive | Potency [4]: inactive | Potency [5]: inactive | Potency [6]: inactive | max activation [15]: 10.3% (inactive) | Potency [13]: inactive | Potency [14]: inactive | Potency [7]: inactive | Potency [8]: inactive | Potency [9]: inactive | Potency [10]: inactive | Potency [11]: inactive | Potency [12]: inactive

CCn1c2ccccc2c2cc(N)ccc21
Potency [2]: inactive | Potency [3]: 53.9 µM (active) and inactive and 43.3 µM (active) | Potency [4]: inactive | Potency [5]: inactive and 30.6 µM (active) | Potency [6]: 5.39 µM (active) and 30.6 µM (active) and inactive | Potency [7]: 703 nM (active) and 3.99 µM (active) and 10 µM (active) | Potency [8]: 4.43 µM (active) and 31.7 µM (active) and 12.6 µM (active) | Potency [9]: 12.5 µM (active) and 31.7 µM (active) and 28.3 µM (active) | Potency [10]: 626 nM (active) and 2.24 µM (active) and 5.03 µM (active) | Potency [11]: inactive | Potency [12]: 1.77 µM (active) and 5.64 µM (active) and 31.7 µM (active)
